Screens from PubChem.
TDP1 cell noCPT = qHTS for Inhibitors of human tyrosyl-DNA phosphodiesterase 1 (TDP1): qHTS in cells in absence of CPT. Potency, µM (titrated, usually from 46.2 µM), for the others: at the highest dose activity change, negative = growth inhibition, hits mostly inhibitors. 420,000 compounds, 15% hits. DT40 Tdp1-/- hTDP1 cells, no CPT, ATP luminescence, 48 h; further: nearly all actives have a fitted effect of over 55% in size
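Growth of hTDP1-complemented DT40 Tdp1-knockout cells is measured by ATP luminescence after at least 48 hr compound exposure at 37 °C, with DMSO substituting for the 20 nM CPT used in the parallel screen.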
HT1080 IDH1KD tx = kills HT-1080 cells with IDH1 knockdown. HT-1080 IDH1 knockdown viability, ATP luminescence, 48 h. 360,000 compounds, 2% hits. Potency, µM (doses to about 46.1 µM), for the others: at the highest dose activity, negative = toxicity, actives largely listed as cytotoxic;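 further: 0% = DMSO wells and -100% = cell-free medium wells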
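Using the IDH1-knockdown HT-1080 line run in the same batch and compound series as the NT line, viability after 48 h at 37 °C was determined by CellTiter-Glo luminescence and expressed as % activity.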
KB-V1 cytotox = KB-V1 MDR subline cytotoxicity; KB-V1 MDR cells viability, CellTiter-Glo, 72 h; Potency, µM (titrated, usually from 46.1 µM), actives largely listed as cytotoxic; 400,000 compounds, 3.4% hits; further: nearly all actives have a fitted effect of over 60% in size
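Potencies derive from concentration-effect curves fitted to normalized luminescence (CellTiter-Glo) of KB-V1 cells treated for 72 h at 37 degrees C in phenol-red-free DMEM containing 10% FBS.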
HT1080NT lethal = kills 2HG-producing HT-1080-NT fibrosarcoma cells. HT-1080-NT fibrosarcoma viability, CellTiter-Glo ATP luminescence, 48 h. Potency, µM (highest dose often 46.1 µM), inactives show at the highest dose activity, negative = less viability, usual class: cytotoxic. 360,000 compounds, 1.6% hits;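 further: NT is the 2HG producing partner of a matched IDH1 knockdown line; 0% = DMSO-treated cells and -100% = media-only wells without cells; nearly all actives have a fitted effect of over 55% in size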
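HT-1080-NT fibrosarcoma cells (2HG-overproducing), 750 cells/well in RPMI with 5% FBS, dosed after 2 h and incubated 48 h at 37C. CellTiter-Glo luminescence normalized to DMSO and no-cell wells; concentration-response curves fitted and classed.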
TDP1 cell CPT = DT40-hTDP1 cell growth loss with CPT; 420,000 compounds, 12% hits; Potency, µM (top dose mostly 46.2 µM), inactives show at the highest dose activity change, negative = growth inhibition, usual class: inhibitors; chicken DT40 Tdp1-/-;hTDP1 cells + 20 nM CPT, ATP luminescence, 48 h; further: nearly all actives have a fitted effect of over 55% in size
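Cell growth measured by CellTiter-Glo luminescence after a minimum 48 h, 37 C compound exposure with 20 nM CPT in Tdp1-knockout DT40 cells stably expressing hTDP1, seeded 400/well; qHTS titration format.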
KB-3-1 cytotox = kills parental KB-3-1 adenocarcinoma cells | KB-3-1 viability, CellTiter-Glo ATP luminescence, 72 h | Potency, µM (titrated, usually from 46.1 µM), usual class: cytotoxic | 400,000 compounds, 1.4% hits; further: nearly all actives have a fitted effect of over 60% in size
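72 h, 37 °C compound treatment of KB-3-1 parental cells; CellTiter-Glo added, 10 min, luminescence read. Data corrected against DMSO-only plates and normalized before curve fitting.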
* marks the source's active call; other numbers are inactive results; i = inactive; ? = inconclusive; nt = not tested or not shown. Sampled rows, rich in hits. Any-hit rate of the full collection: about 19%. The call rests on the fitted dose curve; in most records, active means well fitted curve in the direction sought with a large enough effect; inconclusive means small, poorly fitted or top-dose-only effect, or another doubt; inactive means no such curve, though single readings can be large; an effect the other way counts as inactive or inconclusive. Unless noted, on the % scale 0 is the no-effect control and ±100 the full control effect; potency means the concentration at half of the fitted maximal effect.

SMILES	TDP1 cell noCPT	HT1080 IDH1KD tx	KB-V1 cytotox	HT1080NT lethal	TDP1 cell CPT	KB-3-1 cytotox
CN1/C(=C/C(=O)COC(=O)C2COc3ccccc3O2)C(C)(C)c2ccccc21 (stereo unspecified)	21µM*	-5%	i	-7%	26µM*	i
CS(=O)(=O)c1ccc2nc(NC(=O)Nc3ccccc3F)sc2c1	?	15%	i	4%	-18%	i
COc1ccc(N(CC(=O)Nc2ccc3c(c2)OCO3)S(=O)(=O)c2ccccc2)c(OC)c1	18µM*	-11%	?	-11%	21µM*	i
O=C(NCCO)C(=O)Nc1cc2c3c(c1)CCN3C(=O)CC2	-2%	1%	?	6%	0%	i
Cc1ccc(C2CC(c3ccccc3Cl)n3nc(N)nc3N2)cc1 (stereo unspecified)	?	2%	i	7%	21µM*	i
Cc1cc(C)n2c(Nc3ccc4c(c3)OCCO4)c(CCc3ccccc3)nc2n1	5.8µM*	-29%	?	?	8.2µM*	i
COC(=O)c1ccc(N=Cc2c(C(F)(F)F)[nH][nH]c2=O)cc1	-18%	?	i	?	14%	i
CCN(Cc1ccc(OC)c(F)c1)C(=O)/C=C/c1ccc(S(=O)(=O)N2CCOCC2)cc1	23µM*	-18%	i	-16%	?	i
Cc1ccc(NC(=O)CSc2nnc(-c3cc4occc4n3C)n2-c2ccccc2C)c(C)c1	18µM*	nt	nt	nt	?	nt
COc1ccc(-c2nc(CS(=O)CC(=O)NCCCN3CCOCC3)c(C)o2)cc1OC (stereo unspecified)	-29%	0%	i	-4%	?	i
Cc1cccc2c(=O)[nH]c3c(-c4nc(-c5ccc(Cl)cc5)cs4)c(O)cn3c12	7.1µM*	nt	i	nt	4µM*	i
CCN(CC)CC(=O)Nc1sc2c(c1C(=O)c1ccccc1OC)CCC2	15µM*	?	?	?	16µM*	?
COc1ccc(NC(C)=O)cc1NC(=O)CSc1nc2ncccc2[nH]1	18µM*	18%	i	15%	13µM*	i
O=C(Nc1ccccc1)NC1CCCCC1	2%	11%	i	8%	-6%	i
COc1ccc(C2Nc3ccccc3C(=O)N2Cc2ccccc2)cc1COc1ccc([N+](=O)[O-])cc1 (stereo unspecified)	?	nt	i	nt	?	i
COc1ccc(CNC(=O)CN2C(=O)C(c3ccccc3)Oc3cccnc32)cc1 (stereo unspecified)	?	-5%	i	0%	-16%	i
O=C(c1ccncc1)N1CCC[C@@]2(CCN(Cc3ccncc3)C2)C1	-6%	nt	nt	nt	?	nt
CCc1ccc(Nc2sc(C(=O)c3ccc(F)cc3)c(N)c2S(=O)(=O)c2ccccc2)cc1	?	nt	i	nt	?	i
Cn1c(=O)c2c(-c3ccccc3Br)n(C(C)(C)C)cc2n(C)c1=O	12µM*	nt	i	nt	16µM*	i
O=C(O)c1cccnc1Nc1ccc(Cl)cc1	?	-24%	12µM*	-20%	?	7.3µM*
O=C(NCC1CCN(c2ccc(S(=O)(=O)N3CCOCC3)cc2)CC1)Nc1ccccc1F	21µM*	0%	?	1%	?	i
Cc1ccc(NC(=O)C2(C)CCN2C(=O)c2ccccc2CCc2ccccc2)cc1C (stereo unspecified)	-95%	-25%	?	-27%	21µM*	?
Clc1cccc(Cl)c1CON/C=N/c1ncnc2sccc12	16µM*	-15%	i	?	23µM*	i
COc1ccc(N2CCN(C(=O)C3CCN(S(=O)(=O)c4ccc5c(c4)oc(=O)n5C)CC3)CC2)cc1	9.2µM*	3%	i	4%	?	i
CN(C#N)c1nc(N2CCOCC2)nc(N2CCOCC2)n1	?	7%	i	10%	?	i
SMILES	TDP1 cell noCPT	HT1080 IDH1KD tx	KB-V1 cytotox	HT1080NT lethal	TDP1 cell CPT	KB-3-1 cytotox
CC(c1ccccc1)n1cc(C(=O)NCc2ccccn2)nn1 (stereo unspecified)	-3%	-5%	i	1%	-9%	i
CC1(C)CC[C@@]23CC[C@]4(C)[C@@](OC2=O)(C3C1)[C@H]1O[C@H]1C1[C@@]2(C)CC[C@H](O)C(C)(C)C2CC[C@]14C (stereo partly specified)	-13%	7%	i	4%	0%	i
Cc1ccccc1-c1nnc(SCC(=O)N(C)C2CCCCC2)o1	-25%	nt	nt	nt	?	nt
Cc1ccc(C(=O)Nc2nc(-c3ccccn3)cs2)o1	3.7µM*	?	i	-17%	5.8µM*	?
CCCN1C2CCCC1CC(NC(=O)Nc1cccc(C(C)=O)c1)C2 (stereo unspecified)	2%	12%	i	13%	-14%	i
O=C(Cc1c[nH]c2ccccc12)NC1(C(=O)NC2CCCC2)CCCCC1	-11%	15%	?	9%	1%	i
O=c1c(-c2cccs2)nc2cnc(N3CCOCC3)nc2n1CCc1ccccc1	22%	nt	nt	nt	2%	nt
Cc1cc(C)c(-c2csc(Cc3nc(-c4cc5ccccc5oc4=O)cs3)n2)cc1C	15µM*	-9%	?	-3%	18µM*	23µM*
CN(Cc1cn[nH]c1-c1ccc2c(c1)OCO2)C1CCOCC1	4%	10%	i	-3%	17%	i
COc1ccc(OC)c(S(=O)(=O)n2cnc3ccccc32)c1	16µM*	-3%	23µM*	-6%	?	?
O=[N+]([O-])c1ccc(N2CCN(C(=S)Nc3cccc(F)c3)CC2)cc1	9.2µM*	-20%	i	-1%	8.2µM*	i
CN(c1ccccc1)S(=O)(=O)c1cccc(NC(=O)CSc2nnc(C3CC3)n2C)c1	-15%	-12%	i	-1%	-16%	i
Cc1cccc(C)c1-n1nnnc1C(c1ccnc2ccccc12)N1CCOCC1 (stereo unspecified)	-25%	28%	i	14%	-5%	i
Cc1nc2ccc(NC(=O)c3cccc(S(=O)(=O)N(C)c4ccccc4)c3)cc2s1	6.5µM*	?	?	?	3.7µM*	?
Cc1ccc(-n2nc3cc(C)c(N)cc3n2)cc1	5%	0%	i	0%	8%	i
